# PubChem BioAssay (NCATS)
# Inconclusive results are not listed. Unmarked numbers belong to inactive results. Calls follow the shape of the dose curve; as a rule, active = well fitted cell-killing curve with a large enough effect; inconclusive = small, poorly fitted or top-dose-only effect; inactive = flat fitted curve, though single readings scatter.
# Assay: MultiTox-Fluor Cytotoxicity Assay - LYMP1-001 - Live Cells (AID 947);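 also: 0% = DMSO only and full inhibition = tetraoctylammonium bromide control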
# Conditions: LYMP1-001 lymphoblastoid cells, live-cell protease fluorescence viability; series mostly up to 92.2 µM; activity change, negative = cytotoxicity: at the top concentration
# Text: NIH Chemical Genomics Center [NCGC]
# NIH Molecular Libraries Screening Centers Network [MLSCN]
# National Institutes of Environmental Health Sciences [NIEHS]
# National Toxicology Program [NTP]
# We have developed a 1536-well cell-based assay for quantitative high throughput screening (qHTS) against a number of cell lines to determine in vitro cytotoxicity of small molecules. This particular assay uses a human lymphoblastoid cell line (LYMP1-001) purchased from Coriell Institute.
# NCGC Assay Protocol Summary:
# The MultiTox-Fluor Cytotoxicity Assay (Promega) is a homogeneous method to simultaneously measure the relative number of live and dead cells in culture by detecting changes in cell membrane integrity. There are two fluorogenic peptide substrates in the assay reagent. Viable cells are determined when the cell-permeant substrate (GF-AFC) enters the cell and is cleaved by protease from live cells resulting in liberated fluorophore. This live-cell protease activity restricted to viable cells is proportional to cell number. The dead cells are determined by using fluorogenic cell-impermeant peptide substrate (bis-AAF-R110) which cleaved by dead cell proteases leaking from damaged cell membrane.
# Using the MultiTox-Fluor Cytotoxicity Assay, the relative number of live cells was measured in the lymphoblastoid cell line with complete culture medium following compound treatment for 16 hours. The assay was performed in opaque black Kalypsys 1536-well plates. In the screen, tetraoctylammonium bromide was used as positive control. Library compounds were measured for their ability to cause acute toxicity in the cell line, as reflected by a decrease in live cell protease activity, in a concentration-dependent manner. […] AC50 values were determined from concentration-response data modeled with the standard Hill equation.
# qHTS protocol for MultiTox-Fluor Cytotoxicity assay
# [Step] [Parameter] [Value] [Description]
# 1. Reagent; 5 uL; 2500 lymphoblastoid cells/well
# 2. Time; 5 hr; 37 C incubation
# 4. Controls; 23 nL; Tetraoctylammonium bromide 6.4pM to 92 uM
# 5. Time; 16 hr; 37 C incubation
# 6. Reagent; 5 uL; MuliTox-Fluor Assay reagent
# 7. Time; 60 min; Room Temperature
# 8. Detection; live-cell fluorescence (Ex/Em=405/510); EnVision plate reader
# Keywords: cell viability, cytotoxicity, lymphoblastoid cell line, fluorescence, NTPHTS, NTPHTS_NCGC, NIEHS, EPA, DSSTox, MLSMR, MLSCN, NIH Roadmap, qHTS, NCGC
row,Structure (SMILES),"activity change, negative = cytotoxicity [%]"
1,CC/C(C)=N/O,12.7
2,[O-]/[N+](=N\O)c1ccccc1,-5.15
3,COC(=O)CCCC(=O)OC,-17.9
4,BrC/C=C/CBr,-14.4
5,O=C1CCCCC1,-1.14
6,CCCCC(CC)C(=O)O (stereo not given),-18.1
7,COC(=O)CC#N,6.63
8,C=Cc1ccccn1,14
9,CCN(C(=O)N(CC)c1ccccc1)c1ccccc1,0.651
10,Cc1cc(C2(c3cc(C)c(O)cc3C)OS(=O)(=O)c3ccccc32)c(C)cc1O,-3.29
11,CCN(CC)c1cccc(O)c1,11.7
12,O=C(O)c1c(Cl)cccc1Cl,-1.15
13,COC(=O)CCC(=O)OC,-3.86
14,Cc1ccccc1C(N)=O,3.97
15,C=C(C)C(=O)OC,-24.5
16,CC(=O)OCc1ccco1,-22.9
17,CC/C=C1/OC(=O)c2ccccc21,-27.2
18,C/C=C1\CC2C=CC1C2 (stereo not given),7.25
19,CC#N,-13.1
20,CC1CCC2CC1C2(C)C (stereo not given),-0.592

row,Structure (SMILES),"activity change, negative = cytotoxicity [%]"
1,CCCC(C)CO (stereo not given),18.3
2,CNC(=O)N(c1ccccc1)c1ccccc1,-10.1
3,CCCCCCCN,-3.59
4,CC=C(Cl)Cl,-3.89
5,Clc1ccccn1,2.62
6,c1ccc2c(c1)ccc1ncccc12,8.21
7,OC1CCCC1,-15.5
8,CCC(C)(C)C,6.53
9,CCCCOCCOCCSC#N,3.31
10,CCCCCCC(=O)O,16.2
11,O=Cc1c(Cl)cccc1Cl,-24
12,FC(F)(F)c1cccc(Cl)c1,-1.94
13,CCOCCOCC,-30
14,Cc1ccccc1Br,16.5
15,Cc1ccccc1C(=O)O,4.79
16,C1CCCC1,-4.41
17,CC(C)(C)c1ccc(OCC2CO2)cc1 (stereo not given),14.3
18,C=Cc1ccccc1C=C,7.68
19,CC(=O)c1ccccn1,-1.27
20,COc1ccc(N)c(C)c1,7.24
